Consider 31 molecules from PubChem BioAssay.

NADPH oxidase 5 (Homo sapiens), sequence (Q96PH1 whole entry, looked up): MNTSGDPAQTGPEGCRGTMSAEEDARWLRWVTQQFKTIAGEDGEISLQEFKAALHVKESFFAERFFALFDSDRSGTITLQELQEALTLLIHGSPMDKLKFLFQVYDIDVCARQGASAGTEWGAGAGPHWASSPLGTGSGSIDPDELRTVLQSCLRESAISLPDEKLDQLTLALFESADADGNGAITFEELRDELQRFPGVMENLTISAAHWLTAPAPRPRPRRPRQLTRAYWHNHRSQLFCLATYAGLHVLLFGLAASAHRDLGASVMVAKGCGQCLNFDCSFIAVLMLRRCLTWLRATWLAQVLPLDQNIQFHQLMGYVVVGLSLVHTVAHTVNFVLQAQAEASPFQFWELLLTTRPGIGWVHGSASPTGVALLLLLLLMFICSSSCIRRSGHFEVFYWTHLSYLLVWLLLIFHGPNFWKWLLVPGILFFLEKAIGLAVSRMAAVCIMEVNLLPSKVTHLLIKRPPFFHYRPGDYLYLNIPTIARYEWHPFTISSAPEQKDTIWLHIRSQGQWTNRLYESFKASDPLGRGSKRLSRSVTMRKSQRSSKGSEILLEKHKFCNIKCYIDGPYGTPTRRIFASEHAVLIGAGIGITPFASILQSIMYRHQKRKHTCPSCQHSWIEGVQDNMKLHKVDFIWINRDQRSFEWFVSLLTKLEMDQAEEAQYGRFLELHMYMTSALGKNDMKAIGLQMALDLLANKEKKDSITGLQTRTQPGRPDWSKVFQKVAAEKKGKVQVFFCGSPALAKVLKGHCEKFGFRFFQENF

One assay addresses NADPH oxidase 5 (Homo sapiens) (UniProt Q96PH1). Nature of the assay: compounds shifting NOX5 Amplex Red fluorescence – cell-based, HEK293-NOX5, NOX inhibitor project, primary screen (AID 1161). Conditions: HEK293-NOX5, ionomycin, 45 min, higher = more signal.
As for `CCOC(=O)C1=CC[C@@H](c2ccccc2)N(S(=O)(=O)c2ccc(C)cc2)C1`, the z-score is -1.63.
Consider `CCN(CC)c1ccc(N2CC=CC34O[C@@H]5/C=C\CCC(C)OC(=O)C5[C@H]3C(=O)N(CCO)[C@@H]4C2=O)cc1` (stereo partly specified), for which the z-score stood at 1.36.
On to `C=CCOC(=O)[C@H]1[C@@H]2C(=O)O[C@@H](c3ccccc3)[C@@H](c3ccccc3)N2[C@@H](c2ccc(OCCOC(=O)[C@H]3C[C@H]4C(=O)N[C@@H](CCCC[N+](C)(C)C)C(=O)N4[C@H]3c3cccc(OCCO)c3)cc2)[C@]12C(=O)Nc1ccc(I)cc12`, for which the z-score was found to be 0.14.
Turning to `O=C1C[C@@](C(=O)NCC(F)(F)F)(c2ccc([N+](=O)[O-])cc2)[C@@H](c2ccc(CO)cc2)N1C1CCCCC1`, the z-score came to 0.104.

Tested on in a further assay: not listed separately
The experiment in a line: compound effects on lung adenocarcinoma cell viability – A549, calcein-AM fluorescence, 48 h, basal, profiling panel (AID 1162). Also: test concentration not given here. The following applies: higher = more signal.
For the molecule `COC(=O)C1(Cc2ccccc2)C=C2C(=C(C(C)C)C(=O)C2C)CN1` (stereo unspecified), the z-score was -0.859.
On the same count and under the same terms, the same measure for `Cc1c(NC(=O)/C(C#N)=C/C=C/c2ccccc2[N+](=O)[O-])c(=O)n(-c2ccccc2)n1C`: -1.22; for `[N-]=[N+]=NCc1ccccc1C[C@@]1(C(=O)NCCN2CCOCC2)N=C(c2ccc(OCCCO)cc2)O[C@@H]1c1ccccc1N=[N+]=[N-]`: -1.6; for `C[n+]1ccc(CCCO)cc1`: -0.566.
`CN1C(=O)C2C=CC(C(O)c3c(F)cccc3Cl)N(Nc3ccccc3)C2C1=O` (stereo unspecified): the z-score was -0.635.
For the molecule `C=C[C@@H](C)[C@H](OC(=O)Nc1ccc(SC)cc1)c1ccc(OCCO)cc1`, the z-score is -0.848.
`CC(C)C(O)C1C=CC2C(=O)N(C)C(=O)C2N1N(c1ccccc1)c1ccccc1` (stereo unspecified): the z-score was -0.659.
Turning to `O=C1c2ccccc2[C@](Cc2ccccc2I)(C(=O)NCc2ccccc2)[C@H](c2ccc(CO)cc2)N1C1CCCCC1`, the z-score was -0.475.
In the case of `CC(=O)n1cc(C(O)C2C=CC3C(=O)N(Cc4ccccc4)C(=O)C3N2n2cnnc2)c2ccccc21` (stereo unspecified), the z-score is -0.919.
On the same count and under the same terms, the figure for `COc1cc2c(cc1OC)CN(C(=O)[C@H]1[C@@H]3C(=O)O[C@@H](c4ccccc4)[C@@H](c4ccccc4)N3[C@@H](c3ccc(OCCO)cc3)[C@]13C(=O)Nc1ccc(C#CC4(O)CCCCCC4)cc13)CC2` is 0.943; for `O=c1cccc(-c2ccc(C(F)(F)F)cc2)o1` it is -1.24.
Turning to `COc1ccc(C(O)C2C=CC3C(=O)N(Cc4ccccc4)C(=O)C3N2n2cnnc2)c2ccccc12` (stereo unspecified), the z-score is 0.0609.
With `CC(C)(C)OC(=O)CC[C@]1(C(=O)NCCN2CCOCC2)N=C(c2ccc(OCCCO)cc2)O[C@H]1c1ccccc1N=[N+]=[N-]`, the z-score was -0.877.
Take `C=CC[C@H](OC(=O)Nc1ccc(OC)cc1)c1ccc(O)c2ccccc12`: the z-score was -1.39.
Regarding `COC(=O)[C@@]1(Cc2ccc(OC)cc2)[C@H]2c3cc(C(=O)N4CCCC4)n(CCc4cc5ccccc5[nH]4)c3C[C@H]2CN1C(=O)c1ccccc1`, the z-score was -0.596.
On the same count and under the same terms, the figure for `COc1ccc(CCNC(=O)[C@@]2(Sc3ccc(C)cc3)CC(=O)N(Cc3cc(C(F)(F)F)cc(C(F)(F)F)c3)[C@@H]2c2ccc(CO)cc2I)cc1` is 0.154; for `COc1ccc(C(O)C2C=CC3C(=O)N(C)C(=O)C3N2N2CCCCC2)cc1` (stereo unspecified) it is -0.972; for `COc1ccc([Si](C)(C)[C@@H]2[C@@H](CC(=O)N3CCC[C@H]3CO)O[C@]3(C(=O)N(Cc4ccc(N5C(=O)c6cccc7cccc5c67)cc4)c4ccccc43)[C@H]2C)cc1` it is -1.22.
In the case of `O=C1c2ccccc2[C@@]2(Cc3ccccc3N(C3CC3)C2=O)[C@H](c2ccc(CO)cc2)N1C1CCCCC1`, the z-score is -0.506.
On to `CCOC(=O)C1=CC[C@@H](c2cc(Cl)ccc2Cl)N(S(=O)(=O)c2ccc(C)cc2)[C@H]1c1ccc(OC)cc1`, for which the z-score was -0.41.
As to `CC=CC(O)C1C=CC2C(=O)N(C)C(=O)C2N1N1CCCCC1` (stereo unspecified), the z-score was -0.0516.
With `C=C(C(=O)CC[C@H](OC(C)=O)c1cccc(OCCO)c1)C(C)C`, the z-score is -0.271.
`CC(C)C(=C=CC[C@H](O)c1ccc(OCCO)cc1)C[C@H](O)c1cc(Cl)cc(Cl)c1O`: the z-score is 0.648.
Consider `COc1ccc(C#Cc2ccc3c(c2)[C@]2(C(=O)N3)[C@H](C(=O)N3CCc4cc(OC)c(OC)cc4C3)[C@H]3C(=O)O[C@H](c4ccccc4)[C@H](c4ccccc4)N3[C@@H]2c2ccc(O)cc2)cc1`, for which the z-score was -0.522.
Take `CN1C(=O)[C@@]2(CCS(=O)(=O)c3ccccc3)N=C(c3ccc(OCCCO)cc3)O[C@H]2c2ccccc21`: the z-score is 0.524.
Turning to `CC[C@H]1C2=C3C(CC[C@H]4C(OCc5ccc(F)cc5C(F)(F)F)OC[C@](C)([C@@H]34)N(C(=O)OC(C)(C)C)C2)C2COC(=O)OCC21` (stereo partly specified), the z-score was -0.195.
The same measure, in the same setting: the figure for `Cc1ccc(S[C@]2(C(=O)NCc3ccccc3)CC(=O)N(C(C)C)[C@@H]2c2ccc(CO)cc2I)cc1` is -0.897.
